Composite z-score and z-score data for 26 compounds are collected here from PubChem BioAssay.

The source made the active and inactive calls.

The first assay is described as follows: probe aLefty1 binding on compound microarray – biochemical, small-molecule microarray, 635/667 nm fluorescence, primary screen (AID 1153).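 Note: score merges spot fluorescence with signal-to-noise ratio from the scanned slide images.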 The settings on record: higher = more signal.
For `COC(=O)[C@@H]1N=C(c2ccc(OCCCO)cc2)O[C@@H]1c1ccccc1CN=[N+]=[N-]`, the composite z-score amounted to 0.881. The same measure, in the same setting: the result for `C=C(COC)C(=O)CC[C@@H](OC(C)=O)c1ccc(OCCO)cc1` reads -0.007; that for `O=C(NCCO)C1=C[C@H](Oc2ccccc2I)[C@@H](O)[C@H](NCc2ccc(F)cc2)C1`, -0.338.

Consider `O=C1O[C@@H](c2ccccc2)[C@@H](c2ccccc2)N2[C@@H](c3ccc(OCCO)cc3)[C@]3(C(=O)Nc4ccc(C#CCCO)cc43)[C@@H](C(=O)Nc3nc4ccccc4s3)[C@H]12`, for which the composite z-score stood at 0.573.

Compound `NCCCC[C@@H]1NC(=O)[C@H]2C[C@@H](C(=O)O)[C@@H](c3cccc(OCCO)c3)N2C1=O` gave a composite z-score of 0.951. Still for that read-out and setting: the result for `COCCOC(=O)N1C(=O)[C@@]2(c3cc(C#CCCO)ccc31)[C@H](C(=O)N1CCc3cc(OC)c(OC)cc3C1)[C@H]1C(=O)O[C@H](c3ccccc3)[C@H](c3ccccc3)N1[C@@H]2c1ccccc1OCCO` reads 1.33. Same read-out and setting: in the case of `COC(=O)[C@@]1(Cc2ccccc2)[C@@H]2[C@@H](CC(=O)[C@H]2CC(=O)C(=O)N(C)C)CN1C(=O)c1ccccc1` it was 0.0811; in that of `O=C1O[C@H](c2ccccc2)[C@H](c2ccccc2)N2[C@H]1[C@@H](C(=O)N1CCN(c3ncccn3)CC1)[C@]1(C(=O)Nc3ccccc31)[C@H]2c1ccc(O)cc1`, 0.0262; in that of `CCOC(=O)C1=CC[C@@H](c2ccccc2Cl)N(S(=O)(=O)c2ccc(C)cc2)[C@H]1c1cccc(OC)c1`, 0.0082.

The nature of the next assay: plasmodial surface anion channel blockers, osmotic lysis – cell-based, P. falciparum Indochina, OD700, 1 h, primary screen (AID 1154). The conditions noted are these: P. falciparum Indochina infected RBC osmotic lysis, higher = more signal, called active from +8 up or from −8 down.
For `Cc1ccccc1C(O)C1C=CC2C(=O)N(c3ccccc3)C(=O)C2N1Nc1ccccc1F` (stereo unspecified), the z-score is 10.8 (active). Take `COC(=O)[C@@]1(CCS(=O)(=O)c2ccccc2)N=C(c2ccc(OCCCO)cc2)O[C@H]1c1ccccc1N=[N+]=[N-]`: the z-score is 26.9 (active). As for `C=C(CCCC)C(=O)CC[C@H](OC(=O)c1cccnc1)c1ccc(CO)o1`, the z-score was 2.21 (inactive). On the same count and under the same terms, in the case of `COCCOC(=O)N1C(=O)[C@@]2(c3cc(C#CC4(O)CCCCCC4)ccc31)[C@H](c1ccc(OCCO)cc1)N1[C@H](c3ccccc3)[C@H](c3ccccc3)OC(=O)[C@H]1[C@@H]2C(N)=O` it was 4.19 (inactive); in that of `CN(C)C(=O)[C@]1(Cc2ccccc2)N=C(c2ccc(OCCCO)cc2)O[C@@H]1c1ccccc1`, 28.8 (active). Still for that read-out and setting: the result for `COc1ccc(C#Cc2ccc3c(c2)[C@]2(C(=O)N3)[C@H](C(=O)Nc3nc4ccccc4s3)[C@H]3C(=O)O[C@H](c4ccccc4)[C@H](c4ccccc4)N3[C@@H]2c2ccc(OCCO)cc2)cc1` reads 2.85 (inactive); that for `CCOC(=O)C[C@H]1[C@H](OC(=O)c2ccc(C(=O)c3ccccc3)cc2)[C@@H](NC(=O)c2ccc3ccccc3c2)c2cc(OCCCO)ccc2N1C(=O)c1ccc2ccccc2n1`, 6.29 (inactive); that for `CN(C)CCCCNC(=O)[C@H]1C[C@H]2C(=O)N[C@@H](Cc3ccccc3)C(=O)N2[C@H]1c1cccc(OCCO)c1`, 2.68 (inactive).

Regarding `C=C(CC1([C@@H](NP(=O)(c2ccccc2)c2ccccc2)[C@H]2C[C@@H]2CCN(C(=O)OCC)S(=O)(=O)c2ccc(C)cc2)CC1)c1ccccc1`, the z-score is 2.02 (inactive). On the same count and under the same terms, the result for `C=C(CCCC)/C(=C/C[C@H](OC(C)=O)c1cccc(OCCO)c1)c1cc(C(=O)OC)ccc1OC` reads 21 (active); that for `C=CCNC(=O)[C@H]1[C@@H]2C(=O)O[C@@H](c3ccccc3)[C@@H](c3ccccc3)N2[C@@H](c2ccccc2OCCO)[C@]12C(=O)N(C(=O)OCCOC)c1ccccc12`, 2.31 (inactive). Still for that read-out and setting: in the case of `O=C1OCCC/C=C\[C@H]2OC34C=CCN(Cc5ccccc5)C(=O)[C@H]3N(CCCCCO)C(=O)[C@@H]4C12` (stereo partly specified) it was -0.457 (inactive); in that of `CC(C)(C)OC(=O)CC[C@]1(C(=O)N2CCOCC2)N=C(c2ccc(OCCCO)cc2)O[C@H]1c1ccccc1CN=[N+]=[N-]`, 13.9 (active); in that of `CCCC=C(CCC)[C@@H](NC(=O)c1ccco1)c1ccc(C(=O)OC)cc1`, -0.687 (inactive). With `COC(=O)c1c(CC[C@@H](CO)NC(=O)N[C@@H](Cc2ccccc2)Cn2cc(-c3cncn3C)nn2)oc(C(C)=O)c1C(=O)OC`, the z-score was 1.49 (inactive). On the same count and under the same terms, in the case of `COC(=O)[C@@]1(Cc2ccc(OC)cc2)[C@H]2c3cc(C(=O)N(C)C)n(Cc4ccsc4Br)c3C[C@H]2CN1C(=O)c1ccccc1` it was 4.25 (inactive); in that of `C=CCC(OC(C)=O)[C@@H]1[C@@H](N(Cc2ccc(-c3ccccc3)cc2)C(=O)c2ccc(-c3ccccc3)cc2)c2cc(OCCCO)ccc2N1C(=O)c1ccc2ccccc2n1` (stereo partly specified), 0.135 (inactive).
